Data reported in the supplement of paper PMC6555819.

How the values were obtained:
Experiment in all cases: PBM binding z-score (relative to random genomic background probes); higher = stronger binding; sequences stand for … in GC…GCGATTGACAGCGTAGAATGAAGG
[1] = system: RARb homodimer (NR concentration 270 nM)
Outline: (§1)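 For binding z-scores, the reference was random background probes on custom Agilent 4×180K protein-binding microarrays. These arrays were incubated 1 h with ligand-free nuclear receptor dimers in PBS pH 7.4, 2% milk, 0.02% Triton X-100, 1 mM DTT, 0.2 mg/mL BSA and 0.4 mg/ml salmon testes DNA. Fluorescence was scanned after antibody detection of each partner (one per run) and regression-normalized.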

[2] = system: RARg:RXRa (NR concentration 270 nM, RXRa partner concentration 90 nM)
Outline: as §1

[3] = system: RARg homodimer (NR concentration 270 nM)
Outline: as §1

[4] = system: RXRa DBDmut IVT, anti-RXR (DBD mutation: RXRa K156A/R161A, NR concentration 90 nM)
Outline: as §1

[5] = system: RXRa homodimer (NR concentration 180 nM)
Outline: as §1

[6] = system: THRa:RXRa (NR concentration 90 nM, RXRa partner concentration 90 nM)
Outline: as §1

[7] = system: THRa homodimer (NR concentration 90 nM)
Outline: as §1

[8] = system: VDR:RXRa (NR concentration 270 nM, RXRa partner concentration 90 nM)
Outline: as §1

[9] = system: VDR homodimer (NR concentration 270 nM)
Outline: as §1

Sequence	PBM binding z-score [1]	PBM binding z-score [2]	PBM binding z-score [3]	PBM binding z-score [4]	PBM binding z-score [5]	PBM binding z-score [6]	PBM binding z-score [7]	PBM binding z-score [8]	PBM binding z-score [9]
ACAGACAGGTGAGTGAAGGTAACTCACCTGGACG	0.335	0.343	0.628	-0.647	0.429	1.83	-0.0711	-0.173	-0.74
AGAATGAGATTAAGATCAGGGAAACAGAATACAT	-0.523	0.0579	0.312	-0.493	-0.0987	-0.0153	-0.567	-0.149	-0.0769
AGAATGAGGTTATCAAGATCAGGGAATTGCGGTC	1.07	1.5	1.12	1.46	2.19	2.49	0.835	2.56	0.805
CAAACTAGGTGAAGAGGTCAAAGTCCGCTTCCCG	4.7	5.44	3.96	1.73	5.48	3.86	1.42	4.67	3.38
CGAACTAGGTCAAGGACAGTGTATCTCCGCACGC	3.56	3.8	4.37	1.87	2.55	3.45	2.61	1.78	0.841
TCACGGAGGACACGAAGGTCAGAGCTTTCCAGAG	3.7	3.41	3.86	0.991	1.91	2.73	0.917	2.33	1.42
TTACCAAGGTGAGCTGAGGTCCTTGATCCAACTC	0.469	0.18	0.227	-0.639	0.399	3.79	0.733	0.464	-0.397
ATCTCTAGGTAAGACTCAGTTCAGTGACGAACGC	0.735	0.464	0.443	0.676	0.364	0.824	0.878	0.924	1.74
TCTTTTAGTTGATTAGGGCAACCGAAACAGCGGA	1.02	1.27	1.12	1.2	0.836	1.07	0.745	0.986	0.435
CCTAGTTGGTCAGGATGTCACACACCGGATATGA	1.17	0.74	1.1	0.164	0.209	0.0669	0.525	0.176	0.443
TAATATAGGTAAAAGGTGAAAGTCGGTGTGGTAA	2.01	2.15	1.32	0.341	2.95	1.87	0.816	1.59	0.638
TCTGCTAGGTCAACGATGGTCAGCTACTCTGCTA	3.48	4.25	5.24	0.833	2.64	3.04	0.776	1.68	-0.337
CGAACTAGGTCACTGACAGGACAGTGAATAGTAA	3.15	4.78	4.99	1.48	2.88	2.81	0.889	1.77	0.448
TCGTATAGGTAAAAGGTGAAAGTCGGTGTGGTAA	2.13	2.13	0.793	1.59	3.14	1.85	0.583	1.58	0.462
GTATCAAGGTGAATAGGTCGTTGATGAGTAGGCG	1.83	2.77	1.78	0.056	1.81	2.29	0.898	1.1	0.555
AGAATGAGGTTTCCAAAGATCAGGGAAACGCTTG	-0.579	-0.0652	-0.103	-0.247	0.124	-0.118	-0.311	-0.555	-0.385
TGAATGAGGTTATAAGATCAGTGAACGTTGCAAA	0.307	1.49	0.953	0.773	1.95	1.69	0.0121	1.14	0.482
ACTATTTGGTCAGCTGAGGTCACACACAATTCGG	4.69	4.24	4.48	2.02	4.4	5.09	5.11	4.64	3.67
AGAATGAGGTTACCAAAAATCAGGGAAACGCTTG	0.769	1.84	1.53	1.07	2.47	2.57	1.03	1.03	0.541
GCTAGTTGGTCAGTTAAAGGTCACACACCGGTCG	5.09	5.56	4.82	0.773	5.12	3.53	2.36	3.95	2.33
TCTATCAGGCCAGAGGGTCACTCAAGAGGTACGG	2.89	2.92	2.44	0.811	2.56	2.29	0.348	2.03	1.16
CAAACTAGGTCAAGAGGTCAATGTCCGCTTCCCG	5.98	7.68	7.46	2.81	7.85	4.21	2.55	5.64	4.02
TATCCTAGGTCATTGGGCCAGTATAGTACGCATC	3.29	4.22	4.55	2.33	3.37	3.25	1.52	3.04	1.65
AATACAGGGTCACTAGGCCACAGTAGGTACGAAT	3.36	5.36	4.87	2.86	5.56	3.38	1.32	4.27	2.95
ATACCAAAGTGATCGTGAGGTCGTTGATACTAAC	1.13	0.445	0.273	1.02	0.855	2.76	2.01	2.02	3.16
CTACCAAGGTGAACATGGTCGTTGATTACTATTC	1.25	1.06	1.14	0.571	0.87	2.25	1.03	1.18	-0.0794

Sequence	PBM binding z-score [1]	PBM binding z-score [2]	PBM binding z-score [3]	PBM binding z-score [4]	PBM binding z-score [5]	PBM binding z-score [6]	PBM binding z-score [7]	PBM binding z-score [8]	PBM binding z-score [9]
CGTCCAAGGTCAAGGCCAGTGAAAGAGACTCGAA	3.8	5.88	6.13	3.31	5.24	3.71	2.15	3.69	1.61
GAGACTGGGGCAAAGCAGGTTACCATAAGGTTGG	1.54	0.842	0.776	-0.396	0.474	3.14	0.644	0.398	-0.202
AGAACGAGGGCTATGAGTTGATAGCACGGGTGGC	-0.36	-0.0451	-0.0854	-0.264	0.416	-0.476	-0.913	0.114	-0.036
TCTTGTAGATCAAGCAGGTAAAGAAAGCCTGAGT	-0.462	-0.262	-0.32	0.476	-0.157	0.095	-0.499	0.212	-0.555
CTAGCAAGGTGAACAAGGTCGTTGATTACTATTC	1.77	1.68	1.5	1.25	2.1	3.18	1.45	6.05	2.32
CCGACTGGGGCAAAGGTTAGCATACTCAGTACGA	1.56	2.76	1.55	0.057	2.79	0.962	-0.171	0.691	-0.381
ATAGGTAGGTTATCGGGTCATTCAGTTTGCGCAT	3.33	3.46	2.72	1.53	3.29	3.41	3.2	5.32	4.02
CCTACTGGGCCACCAAAGGTCATTGATTCAGTGA	4.49	4.61	4.52	0.43	5.36	3.67	0.763	4.13	2.66
TCTAGTTGGTCACGGTGGTCACACACGACGGGTA	1.58	1.53	1.77	0.312	0.842	0.234	0.0512	0.961	-0.372
CCTAGTTGGTCAGGAGGTCACACCCCGGATATGA	4.41	5.03	4.13	0.124	4.77	3.74	2.36	3.82	2.96
ATCTCTAGGTAACCAAGTTCAATGAATGCCGAAC	1.68	0.955	1.08	1.64	0.925	1.89	0.952	4.66	3.84
CGGACTAGGTCATCCAGGACAGTGAATACATTGA	2.76	3.66	4.36	1.7	2.43	3.48	1.79	4.36	1.59
CCGAGTAGGTTATGGGGCATTCGGGCAACGGTGA	1.46	0.533	0.653	-0.483	0.797	0.415	0.172	-0.16	-0.175
ATTTCTAGGTAACAAGTTCAGTGAAAGAGAGGAC	2.14	1.75	1.66	1.44	1.12	1.83	1.35	2.56	3.04
TCATATGGGTAAAAGGTGAAAGTCGGTGTGGTAA	1.98	1.7	0.446	1.05	2.64	1.46	0.164	1.34	-0.0613
TGTCAAAGTTCAAAGGTAGCGTAAGTATCCACAC	3.86	5.84	5.8	4.41	6.07	2.76	-0.0719	4.76	3.39
ACTAGTTGGACAGCTGAGGTCACACACAATTCGG	4.06	3.66	3.43	1.09	3.85	4.57	4.93	3.85	2.99
CCAGACAGTTGAGAAGGTAACTCAGCCTCGATTA	0.381	0.25	0.293	0.456	0.203	0.25	0.485	0.251	0.252
CGTCCAAGGTCAAGGTCAGTGATAGAGACTCGAA	5.36	6.7	7.67	3.76	6.55	4.48	3.93	4.95	3.53
TTACCAAGGTGAGCTGGGGTCGTTGATCCAACTC	1.42	1.31	0.493	-0.222	2.1	4.38	1.23	4.15	1.84
CCGAGCAGGCCAATCTGGGTCACTCAAGGCTTGA	2.28	1.25	1.68	0.0945	1.15	3.72	0.404	0.157	0.347
CCTACTGCGCCAAAAAGGTCATTGATGCCGATAA	4.48	4.82	4.32	1.65	5.56	3.04	1.34	4.94	3.24
ACAGACAGGTGATGATGGTAACTCAGGCTATCAT	0.184	0.343	0.369	-0.173	0.335	0.48	0.015	-0.153	0.157
TAGCCTAGGTCATGGACCAGTATACCACGCGAAC	2.8	4.03	4.21	0.316	3.56	3.18	1.13	2.13	0.57
ACTAGTTGGTCAGCTTAGGTCACACACAATTCGG	3.68	2.59	3.19	0.83	1.69	4.33	3.55	1.82	0.863
CCTACTGGGCCACGAAAGGTCATTGCTTCAGTGA	4.75	4.81	4.35	0.871	4.81	3.73	0.827	4.23	2.61
